Screens deposited in PubChem BioAssay by National Center for Advancing Translational Sciences (NCATS).
Shiga inhibitor: Shiga toxin inhibition; Vero cells, Shiga toxin protein synthesis inhibition reporter; inhibition, % at 38.7 µM; hit rate 9.2% among 290,000; in the data active = inhibition mostly above about 28%, no sharp cut-off; inactive = mostly below about 43%; also: 0% is about no effect
AMA1 RON2 block: disrupts binding of P. falciparum AMA1 to RON2; Potency, µM (series often up to 58.2 µM), without a hit: at the highest dose activity change, negative = inhibition, most hits filed as inhibitors; hit rate 0.2% among 360,000; AlphaScreen AMA1-biotinylated RON2 peptide binding; AID 720542;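 also: potency is read from the fitted curve at half-maximal effect; 0% = vehicle wells and -100% = peptide control; nearly all actives have a fitted effect of over 45% in size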
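AMA1 (3D7) with his tag at 25 nM final met compounds first, then biotinylated RON2 peptide at 25 nM; detection used donor plus acceptor beads, 10 µg/mL apiece, read by AlphaScreen after 30 min at room temperature.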
Pf growth 48h: inhibits P. falciparum growth in the first generation, 48 h; P. falciparum luciferase growth in erythrocytes, 48 h; Potency, µM (highest dose often 28.7 µM), for the others: top-dose activity change, negative = inhibition, usual class: inhibitors; hit rate 5.9% among 310,000; also: potency is read from the fitted curve at half-maximal effect; % is scaled to controls: 0 for no effect and ±100 for the full control effect
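Compounds are pin-transferred into medium, infected erythrocytes (2% hematocrit, 0.1% parasitemia final) are added, and plates sit one parasite generation at 37 C in 5% CO2. Detection reagent is then added and luminescence measured.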
CHX counter: affects cycloheximide protein synthesis inhibition readout, counter-screen. cell reporter, cycloheximide protein synthesis inhibition counterscreen. max response, %. hit rate 12% among 300,000. AID 2314; in the data active = max response mostly above about 13%, no sharp cut-off; inactive = mostly below about 14%; also: read at 38.3 µM for the half of the compounds with a filed dose; 0% is about no effect
Pf growth 96h: P. falciparum growth inhibition at 96 hours. P. falciparum luciferase reporter growth, 96 h. Potency, µM (doses to about 28.7 µM), for inactives: at the top dose activity change, negative = inhibition, hits mostly inhibitors. hit rate 6.9% among 320,000. AID 504834; also: potency is read from the fitted curve at half-maximal effect; % is scaled to controls: 0 for no effect and ±100 for the full control effect
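Plates of compound plus infected erythrocytes (2% hematocrit, 0.05% parasitemia final) incubate 96 hours, 37 C, 5% CO2. Detection reagent added; reduced luminescence from the parasites' luciferase reporter flags inhibition.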
HCV inh: HCV inhibition; Huh7.5.1 HCVcc-Cre infection, luciferase reporter, 44 h; Potency, µM (top dose mostly 41.8 µM), for the others: at the highest dose activity change, negative = inhibition, hits mostly inhibitors; hit rate 3.4% among 340,000; also: potency is read from the fitted curve at half-maximal effect; % is scaled to controls: 0 for no effect and ±100 for the full control effect
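Seed cells (1,000/well) for 4 h; treat with compound and infect with HCVcc-Cre, moi about 0.5. Incubate 44 h, then detect luciferase activity.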
An asterisk follows results filed as active; i = inactive; ? = inconclusive; . = no result given; [ ] = remark or other dose. An excerpt weighted towards active compounds, which were near 21% of everything screened. Unless noted, calls follow the shape of the dose curve; as a rule, active = well fitted curve in the direction sought with a large enough effect; inconclusive = small, poorly fitted or top-dose-only effect, or another doubt; inactive = no such curve, though single readings can be large; an effect the other way counts as inactive or inconclusive.

SMILES	Shiga inhibitor	AMA1 RON2 block	Pf growth 48h	CHX counter	Pf growth 96h	HCV inh
COc1ccccc1C(CNC(=O)C1CCN(C(=O)Nc2ccccc2)CC1)N1CCCC1 (stereo unspecified)	.	10%	?	.	?	-6%
NC(=O)N/N=C/c1ccc(-c2cccc(C(F)(F)F)c2)o1	38*	1%	34%	48	74%	-1%
COc1ccccc1NC(=O)Cn1c(O)c(N=NC(=O)c2ccccc2O)c2ccccc21	-9	3%	7%	3	27%	-2%
CC1=Nc2cc(Cl)ccc2Oc2ccccc21	-4	11%	15%	1	2.1µM*	-2%
CC(C)OC(=O)c1cc2c(ccn2-c2ccc(F)cc2)n1CC(=O)N1CCN(C(=O)c2ccco2)CC1	12	-11%	1.7µM*	-3	?	?
CCN(CC)Cc1c(O)ccc2occ(C(=O)c3ccc(OC)cc3)c12	19	-5%	-16%	15*	?	-24%
COCCCn1c(SCC(=O)N2CCc3ccccc32)nnc1-c1ccco1	7	-6%	-6%	1	12µM*	2%
O=C(CSc1ncccn1)N1CCN(S(=O)(=O)c2ccccc2)CC1	-8	2%	-9%	-5	-3%	-1%
CCCCn1c(N)c(N(CC(C)C)C(=O)C(C)SCc2nc3sc(C)c(C)c3c(=O)[nH]2)c(=O)[nH]c1=O (stereo unspecified)	.	2%	12µM*	.	7%	17%
CCOC(=O)c1c(C)[nH]c(C)c1S(=O)(=O)NCCCN1CCOCC1	-4	-5%	12%	-2	?	19%
CCCCN1CCc2c([nH]c3ccccc23)C1=O	95*	5%	84%	35*	-6%	-6%
Cc1ccc(-n2nc3c(c2NC(=O)CC(C)C)CS(=O)(=O)C3)cc1	12	-3%	0%	14	0%	17%
Cc1ccc2nc(NC(=O)Cc3cccs3)sc2c1	125*	-2%	.	50*	113%	?
COCC(=O)Nc1nc2ccc(S(C)(=O)=O)cc2s1	108*	-1%	0%	40*	49%	15%
CC(C)(C)n1nnnc1C(c1cccs1)N(Cc1ccccc1)Cc1ccco1 (stereo unspecified)	33	0%	13µM*	11	21%	11µM*
CCOC(=O)N1CCN(C(=O)c2ccc3c(SCC(=O)O)c4c(nc3c2)CCCC4)CC1	-9	4%	-5%	-1	12µM*	31%
CCCN1C(=O)/C(=C/C=C2\N(CC)c3ccccc3C2(C)C)SC1=S	-5	?	?	-5	4.1µM*	?
O=C(COC(=O)c1cc(=O)[nH]c2ccccc12)Nc1ccccc1F	.	-5%	.	.	.	2%
O=C(c1cc(-n2cnnc2)ccc1Cl)N1CCN(c2nc(-c3ccccc3)cs2)CC1	3	-13%	3%	-1	0%	10µM*
O=C(C1=C[C@@H](c2ccccc2)C[C@@H](OCc2ccc(CO)cc2)O1)N1CCOCC1	-14	-1%	38%	9	67%	14%
CCC(C)(C)n1nnnc1CN(Cc1cccs1)Cc1cc2cc(OC)ccc2[nH]c1=O	-12	-2%	13µM*	-4	.	-3%
O=C(c1cc(-c2ccc(O)cc2)on1)N1CCN(c2ccccc2)CC1	33	-15%	12%	12	35%	-23%
Cc1cc(C)n(-c2ccc(C(=O)NC3=NCCS3)cc2)n1	92*	18%	98%	41*	68%	-11%
CCOc1cccc(OCCCCN2CCCCC2)c1	-12	0%	.	-1	-6%[5.75 µM]	-26%
Cc1ccc(S(=O)(=O)N(C)C)cc1-n1c(SCC(=O)Nc2ccc(F)cc2)nc2ccccc2c1=O	-1	9%	9.3µM*	4	9.3µM*	?
SMILES	Shiga inhibitor	AMA1 RON2 block	Pf growth 48h	CHX counter	Pf growth 96h	HCV inh
Cc1cc(-c2ccccc2)nnc1NCCN1CCOCC1	12	-4%	-2%	-1	-18%	3%[8.37 µM]
CN1CCN(c2ccccc2NC(=O)c2cc3ccccc3o2)CC1	-8	-1%	?	14	4.7µM*	-16%
CC(=O)c1ccc(N=Nc2ccc(N)cc2)cc1	56*	?	152%	28*	i	?
Nc1c(Cl)ncnc1N/N=C/c1ccncc1	-4	6%	-14%	12	0%	14%
Oc1c(-c2cc(-c3ccco3)[nH]n2)ccc2ccccc12	149*	3%	-11%	48*	10%	?
CCN(CC)S(=O)(=O)c1cccc(C(=O)N[C@H](C(=O)NNC(=O)c2ccccc2)C(C)C)c1	-6	85%	?	8	?	-4%
CCCCN(Cc1ccccc1)c1ncnc2nc[nH]c12	31*	48%	18%	36*	76%	-15%
O=C(COC(=O)c1ccccc1NCCO)Nc1cc(C(F)(F)F)ccc1N1CCOCC1	-2	21%	?	-1	?	?
CCOC(=O)CSc1nnc(-c2ccccc2NC(=O)c2ccccc2)o1	25	2%	46%	13	-3%[5.75 µM]	15%
COc1ccc(-n2nnnc2C(c2cccc(OC)c2OC)N2CCN(C/C=C/c3ccccc3)CC2)cc1 (stereo unspecified)	.	-23%	.	.	.	.
Cc1ccccc1/C=N\NC(=O)c1ccc(Cn2cccn2)o1	32	2%	28%	5	41%	-7%
O=C(OCC1COc2ccccc2O1)c1ccccc1F (stereo unspecified)	25	34%	.	19*	-19%	6%
COc1ccc(C2(c3ccc(OC)cc3)NC(=O)N(CC(=O)Nc3ccccc3C)C2=O)cc1	-8	4%	31%	-7	-8%	?
C=C(C)[C@H]1CC=C(CO)CC1	22	.	.	4	.	.
Cc1nnc(SCc2cccc3ccccc23)s1	71*	21%	62%	52*	105%	-69%
CCCc1ccc(S(=O)(=O)N2CCN(C(=O)CN3C(=O)NC(C)(C4CC4)C3=O)CC2)cc1 (stereo unspecified)	.	-12%	.	.	.	.
CCOc1ccc(Cn2c(C)nc([N+](=O)[O-])c2SCC(O)CCl)cc1[N+](=O)[O-] (stereo unspecified)	-9	1%	10µM*	-2	.	5%
CCCn1c(=O)c2[nH]c(-c3ccc(OCC(=O)Nc4ccc(C#N)cc4)cc3)nc2n(CCC)c1=O	.	-19%	-11%	.	49%	9%
Cc1ccc(-c2nc(NCc3ccc(F)cc3)n(S(C)(=O)=O)n2)cc1	20	-4%	15%	10	15%	?
N#CC12CCCCC1CC1CCCCC1(C#N)N2N (stereo unspecified)	24	-2%	13µM*	11	?	-2%
CSc1nc(N)nc(SCC(=O)CC(=O)OC(C)C)c1C#N	-20	-10%	?	-3	?	-16%
CC(C)c1nnc(NC(=O)C2CCN(C(=O)Nc3ccccc3)CC2)s1	7	-6%	-13%	4	-7%	18%
Cc1ccc2oc(=O)c(-c3ccc(O)cc3)c(C)c2c1	.	-9%	12%	.	-7%	6%
